From PubChem BioAssay (Tox21)
Values without a mark were called inactive. Records with an inconclusive call do not appear. Entries that show only a call come without a potency. Calls of active or inactive are those of the source. Unless noted, calls follow the shape of the dose curve; as a rule, active = well fitted curve in the direction sought with a large enough effect in the repeat runs; inconclusive = weak or mixed curves; inactive = no such curve, though single readings can be large; an effect the other way counts as inactive or inconclusive.

Legend:
[1] = Caspase-3/7 induction in HepG2 cells by small molecules, qHTS assay (AID 1346978); also: nearly all actives have a fitted effect of over 15% in size
In short: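 Wild-type HepG2 cells, 2,000/well, settled 5 hr at 37 C and 5% CO2, then compound-treated for 17 hr; caspase-3/7 activity read by luminescent Caspase-Glo 3/7 after 30 min at room temperature.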

[2] = Caspase-3/7 induction in CHO-K1 cells by small molecules, qHTS assay (AID 1346980); also: nearly all actives have a fitted effect of over 15% in size
In short: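 Wild-type CHO-K1 cells exposed to compounds for 17hr at 37 C, 5% CO2. Caspase-3/7 activity then measured by Caspase-Glo 3/7 luminescence after 30min at room temperature.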

[3] = Caspase-3/7 induction in HepG2 cells by small molecules, qHTS cell viability counter screen (AID 1346981); also: nearly all actives have a fitted effect of over 30% in size; also: potency is read from the fitted curve at half-maximal effect
In short: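 Wild-type HepG2 cells, 2,000/well, settled 5 hr at 37 C, 5% CO2 before compound addition. Viability read by CellTiter-Fluor fluorescence, reagent added after 16 hr compound exposure, then 1 hr at 37C, in the same wells as the caspase read.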

[4] = biological target: Nuclear receptor subfamily 1 group I member 2 (Homo sapiens) (UniProt O75469); assay: Human pregnane X receptor (PXR) small molecule agonists, qHTS assay (AID 1346982); also: nearly all actives have a fitted effect of over 35% in size; also: potency is read from the fitted curve at half-maximal effect
In short: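 PXR-Luc HepG2 reporter cells (CYP3A4-driven luciferase) in 5% charcoal-stripped FBS medium, plated 5 h before compound addition, then treated 24 h at 37C. Luciferase read by ONE-Glo luminescence after 30 min at room temperature.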

[5] = biological target: Acetylcholinesterase (Homo sapiens) (UniProt P22303); assay: Acetylcholinesterase (AChE) small molecule antagonists: colormetric cell-based qHTS assay (AID 1347395; calls by dose curve; also: nearly all actives have a fitted effect of over 30% in size; also: potency is read from the fitted curve at half-maximal effect)
In short: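 Colorimetric readout: DTNB quantifies thiocholine from acetylthiocholine hydrolysed by endogenous AChE of SH-SY5Y cells (2,000/well, plated overnight). Compound pretreatment 30 min, substrate incubation 90 min, both 37 C.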

[6] = Caspase-3/7 induction in CHO-K1 cells by small molecules, qHTS cell viability counter screen (AID 1346979); also: nearly all actives have a fitted effect of over 35% in size; also: potency is read from the fitted curve at half-maximal effect
In short: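 Cytotoxicity counter screen: CellTiter-Fluor added to compound-treated wild-type CHO-K1 cells at 16 h (37C, 5% CO2), fluorescence measured 1 h later; same wells as caspase-3/7 measurement.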

[7] = biological target: Nuclear receptor subfamily 1 group I member 2 (Rattus norvegicus) (UniProt Q9R1A7); assay: Rat pregnane X receptor (rPXR) activation by small molecules, qHTS assay (AID 1346983); conditions: rPXR luciferase reporter cells, One-Glo luminescence, 24 h; max activation: active compounds read high; also: nearly all actives have a fitted effect of over 20% in size
In short: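 Cell-based rPXR activation assay: rPXR cells, 2,000 per well, rested 5hr at 37 C, then exposed to compounds in DMSO for 24 hr at 37 C. Luciferase activity read by One-Glo luminescence after 30 min at room temperature.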

[8] = biological target: Nuclear receptor subfamily 1 group I member 2 (Homo sapiens) (UniProt O75469); assay: CYP3A4 induction through human pregnane X receptor (PXR) by small molecules, qHTS assay (AID 1346984); also: nearly all actives have a fitted effect of over 40% in size; also: potency is read from the fitted curve at half-maximal effect
In short: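 DPX-2 HepG2 cells carrying a PXR response element and CYP3A4-promoter luciferase construct, treated with compounds 24 hr at 37C. Then P450-Glo CYP3A4 Luciferin-IPA substrate (3uM final) for 3 hr at 37C, One-Glo added, luminescence read.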

[9] = biological target: Nuclear receptor subfamily 1 group I member 2 (Homo sapiens) (UniProt O75469); assay: Human pregnane X receptor (PXR) activation by small molecules, qHTS assay (AID 1346985); also: nearly all actives have a fitted effect of over 40% in size; also: potency is read from the fitted curve at half-maximal effect
In short: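 DPX-2 cells (HepG2 co-transfected with a PXR response element and a CYP3A4-promoter luciferase construct) were seeded at 2,000 per well, rested 5 hr at 37C, then exposed to DMSO-dissolved compounds for 24 hr. Activation was read as luciferase luminescence.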

Acetylcholinesterase (Homo sapiens), sequence (P22303 whole entry, looked up): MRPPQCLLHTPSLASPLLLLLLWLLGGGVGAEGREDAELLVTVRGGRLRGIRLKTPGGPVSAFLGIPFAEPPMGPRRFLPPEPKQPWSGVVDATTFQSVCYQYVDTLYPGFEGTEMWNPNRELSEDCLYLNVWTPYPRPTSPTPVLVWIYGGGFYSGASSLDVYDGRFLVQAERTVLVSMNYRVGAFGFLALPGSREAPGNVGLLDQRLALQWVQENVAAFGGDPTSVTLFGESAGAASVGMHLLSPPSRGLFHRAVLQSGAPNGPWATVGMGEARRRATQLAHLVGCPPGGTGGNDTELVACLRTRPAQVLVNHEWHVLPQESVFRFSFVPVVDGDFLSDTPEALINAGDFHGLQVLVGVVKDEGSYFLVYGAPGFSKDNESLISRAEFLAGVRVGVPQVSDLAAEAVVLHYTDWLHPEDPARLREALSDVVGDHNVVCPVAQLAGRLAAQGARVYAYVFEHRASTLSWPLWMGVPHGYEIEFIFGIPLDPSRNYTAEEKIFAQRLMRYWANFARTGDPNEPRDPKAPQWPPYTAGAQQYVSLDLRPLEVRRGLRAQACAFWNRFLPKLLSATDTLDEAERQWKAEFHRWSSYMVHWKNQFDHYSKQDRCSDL
Nuclear receptor subfamily 1 group I member 2 (Homo sapiens), sequence (O75469 whole entry, looked up): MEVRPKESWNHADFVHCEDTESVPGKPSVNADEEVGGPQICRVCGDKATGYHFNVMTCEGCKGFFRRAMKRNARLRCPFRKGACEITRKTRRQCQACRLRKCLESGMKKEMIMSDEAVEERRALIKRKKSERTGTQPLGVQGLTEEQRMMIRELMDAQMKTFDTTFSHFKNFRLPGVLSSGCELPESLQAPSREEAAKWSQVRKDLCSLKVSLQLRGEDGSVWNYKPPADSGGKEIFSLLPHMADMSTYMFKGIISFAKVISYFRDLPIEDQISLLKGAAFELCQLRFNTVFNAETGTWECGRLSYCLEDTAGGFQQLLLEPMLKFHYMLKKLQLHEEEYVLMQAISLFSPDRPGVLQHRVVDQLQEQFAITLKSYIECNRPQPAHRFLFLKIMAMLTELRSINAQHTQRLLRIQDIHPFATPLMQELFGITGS
Nuclear receptor subfamily 1 group I member 2 (Rattus norvegicus), sequence (Q9R1A7 whole entry, looked up): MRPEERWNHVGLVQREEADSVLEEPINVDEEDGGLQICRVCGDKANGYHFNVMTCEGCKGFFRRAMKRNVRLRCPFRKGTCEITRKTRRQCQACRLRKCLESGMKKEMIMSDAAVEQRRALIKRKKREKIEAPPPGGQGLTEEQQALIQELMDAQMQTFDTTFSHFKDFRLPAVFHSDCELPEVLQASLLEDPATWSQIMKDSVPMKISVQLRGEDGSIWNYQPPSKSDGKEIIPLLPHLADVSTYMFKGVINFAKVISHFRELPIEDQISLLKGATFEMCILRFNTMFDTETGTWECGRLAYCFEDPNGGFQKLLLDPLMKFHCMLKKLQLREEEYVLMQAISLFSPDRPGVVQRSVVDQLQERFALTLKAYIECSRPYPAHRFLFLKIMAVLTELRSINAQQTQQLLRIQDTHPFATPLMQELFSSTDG

SMILES	Potency [1]	Potency [2]	Potency [3]	Potency [4]	Potency [5]	Potency [6]	max activation [7]	Potency [8]	Potency [9]
CCCSC(=O)N(CCC)CCC	inactive	inactive	inactive	inactive	inactive	–	–	–	–
CCN(CC)CCOC(=O)C(C)(c1ccccc1)c1ccccc1	–	inactive	inactive	13.3 µM (active)	inactive	inactive	7.07%	7.94 µM (active)	8.91 µM (active)
C[C@H]1CCC[C@H](O)CCCCCc2cc(O)cc(O)c2C(=O)O1	inactive	inactive	54.9 µM (active)	7.75 µM (active)	inactive	–	-2.62%	inactive	12.6 µM (active)
COc1ccc2c(c1OC)CN1CCc3cc4c(cc3C1C2)OCO4 (stereo unspecified)	inactive	–	inactive	inactive	8.71 µM (active)	–	0.596%	inactive	inactive
COc1cc(OC)nc(NC(=O)NS(=O)(=O)c2ncccc2OCC(F)(F)F)n1	inactive	inactive	inactive	inactive	inactive	inactive	–	–	–
CNC(=O)O/N=C(\C)SC	–	inactive	inactive	inactive	1.59 µM (active)	inactive	–	–	–
CC(C)(C)NCC(O)c1cc(Cl)c(N)c(Cl)c1 (stereo unspecified)	inactive	inactive	–	inactive	inactive	inactive	-2.23%	inactive	inactive
Nc1cnn(-c2ccccc2)c(=O)c1Cl	inactive	inactive	inactive	–	inactive	inactive	–	–	–
CC1(C)COP(Oc2ccccc2)OC1	–	inactive	inactive	inactive	inactive	inactive	–	–	–
CCOC(=O)C(c1c(O)c2ccccc2oc1=O)c1c(O)c2ccccc2oc1=O	inactive	inactive	inactive	–	inactive	inactive	–	–	–
N#CC(O)c1ccccc1 (stereo unspecified)	inactive	inactive	–	–	inactive	–	–	–	–
CCCCOC(=O)c1ccccc1C(=O)O	inactive	–	inactive	inactive	inactive	inactive	–	–	–
CCC(=O)C(CCN(C)C)(c1ccccc1)c1ccccc1	inactive	–	inactive	16.8 µM (active)	inactive	–	–	–	–
CC1CCCCC1NC(=O)Nc1ccccc1 (stereo unspecified)	inactive	–	inactive	24.3 µM (active)	inactive	inactive	–	–	–
CCOC(=O)NC(=S)Nc1ccccc1NC(=S)NC(=O)OCC	inactive	inactive	inactive	27.3 µM (active)	inactive	–	–	–	–
CC(=O)C(Cl)Cl	inactive	inactive	inactive	inactive	inactive	–	–	–	–
O=C(O)c1ccc2[nH]cc(CCCCN3CC=C(c4ccccc4)CC3)c2c1	–	–	inactive	–	inactive	inactive	-0.864%	inactive	inactive
CCN(CC)C(=O)[C@@H]1C=C2c3cccc4[nH]cc(c34)C[C@H]2N(C)C1	inactive	–	–	80 µM (active)	73.8 µM (active)	89.8 µM (active)	–	–	–
O=C1OC(CCN2CCCCC2)OC1(c1ccccc1)c1ccccc1 (stereo unspecified)	inactive	–	inactive	–	inactive	–	–	–	–
Nc1cc2c3c(c1)C(c1ccccc1)=N[C@@H](NC(=O)c1cccnc1)C(=O)N3CC2	inactive	–	inactive	61.1 µM (active)	inactive	–	–	–	–
C#C[C@]1(O)C=C[C@H]2[C@@H]3CCC4=CC(=O)CC[C@@H]4[C@H]3CC[C@@]21CC	inactive	inactive	inactive	–	inactive	–	-1.56%	inactive	inactive
COC(=O)COc1ccc(Cl)cc1Cl	–	inactive	inactive	inactive	inactive	–	–	–	–
C=CCC1=C(C)[C@@H](OC(=O)[C@@H]2[C@@H](C=C(C)C)C2(C)C)CC1=O	inactive	–	–	–	inactive	43.3 µM (active)	–	–	–
CC(CCc1ccccc1)NC(C)C(O)c1ccc(O)cc1 (stereo unspecified)	inactive	–	inactive	inactive	inactive	–	–	–	–
N#CC(CCc1ccc(Cl)cc1)(Cn1cncn1)c1ccccc1 (stereo unspecified)	–	inactive	48.6 µM (active)	19.3 µM (active)	inactive	43.3 µM (active)	–	–	–
O=[N+]([O-])c1cc(Cl)c(Cl)c(Cl)c1	–	inactive	inactive	inactive	inactive	inactive	–	–	–
Cc1cnc[nH]1	inactive	inactive	inactive	–	inactive	inactive	–	–	–
CC1=C(C(=O)Nc2ccccc2)S(=O)(=O)CCO1	inactive	inactive	–	–	inactive	61.1 µM (active)	–	–	–
COC(=O)C1=CCCN(C)C1	inactive	inactive	inactive	–	inactive	inactive	–	–	–
Fc1ccc(C2(Cn3cncn3)OC2c2ccccc2Cl)cc1 (stereo unspecified)	–	inactive	inactive	–	inactive	–	–	–	–
